TDP1 cell CPT: growth inhibition of DT40 Tdp1-/-;hTDP1 cells with camptothecin (screen for TDP1 inhibitors); Potency, µM (titrated, usually from 46.2 µM), for the others: at the highest dose activity change, negative = growth inhibition, hits mostly inhibitors; actives 12% (n = 420,000); AID 686979; chicken DT40 Tdp1-/-;hTDP1 cells + 20 nM CPT, ATP luminescence, 48 h; also: potency is read from the fitted curve at half-maximal effect; nearly all actives have a fitted effect of over 55% in size
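Chicken DT40 Tdp1-/- cells stably complemented with human TDP1 were seeded at 400 cells/well in medium containing 20 nM camptothecin, exposed to pin-transferred compounds, and grown at 37 °C for at least 48 hr. Viability was read as ATP luminescence.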
VP16 counter: inhibits Gal4-VP16 luciferase reporter, ROR gamma counter-screen; Drosophila S2 Gal4-VP16 UAS-luciferase, luminescence, 20 h; Potency, µM (top dose mostly 53.6 µM), for the others: at the top dose activity, negative = inhibition, actives largely listed as inhibitors; actives 3.5% (n = 310,000); AID 2546;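 also: Gal4-VP16 expression switched on by copper sulfate through the metallothionein promoter; potency is read from the fitted curve at half-maximal effect; nearly all actives have a fitted effect of over 50% in size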
TDP1 cell noCPT: qHTS for Inhibitors of human tyrosyl-DNA phosphodiesterase 1 (TDP1): qHTS in cells in absence of CPT. DT40 Tdp1-/- hTDP1 cells, no CPT, ATP luminescence, 48 h. Potency, µM (highest dose often 46.2 µM), for inactives: at the highest dose activity change, negative = growth inhibition, most hits filed as inhibitors. actives 15% (n = 420,000); also: potency is read from the fitted curve at half-maximal effect; nearly all actives have a fitted effect of over 55% in size
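A cellular qHTS used chicken DT40 cells lacking endogenous Tdp1 but carrying stably transfected human TDP1. Compounds were applied without camptothecin, and cell growth kinetics were judged by ATP-dependent luminescence after ≥48 hr.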
LDHA inh: inhibitors of human lactate dehydrogenase A. P00338. purified LDHA, NADH/diaphorase-resazurin fluorescence; hits give low values. activity change, % (values are at about 110 or 230 µM). actives 0.15% (n = 480,000). AID 1347041; in the data active = activity change below about -30%; inconclusive = mostly about -25% to -30%;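 also: plate controls were DMSO wells for no effect and wells without enzyme for full effect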
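Human LDH5 at 2 nM final in Tris HCl pH 7.4 with 0.06 mM NADH and 0.2 mM pyruvate, reacted 5 minutes at room temperature. Remaining NADH coupled via diaphorase/resazurin; resorufin fluorescence read at 0 and 20 minutes, normalized to enzyme-free and DMSO wells.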
IL-1B inflam inh: inflammasome signaling inhibition, IL-1 beta readout | THP-1 LPS/ATP IL-1B secretion, AlphaLISA, 16 h; hits give low values | activity change, % at 57.5 µM | actives 4.7% (n = 360,000) | AID 743279; in the data active = activity change below about -50%; inconclusive = mostly about -30% to -49%
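THP-1 cells pretreated 1 hr with compounds (up to 57.5 uM final), then stimulated with LPS (250 ng/mL final) plus ATP (1.25 mM final); secreted IL-1B measured by AlphaLISA after 16 hr, decreased signal indicating inhibition.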
RORg inh: blocks mouse ROR gamma transcriptional activity | P51450 | Drosophila S2 Gal4-RORgamma UAS-luciferase reporter, 20 h | Potency, µM (highest dose often 53.6 µM), without a hit: at the top dose activity change, negative = inhibition, actives largely listed as inhibitors | actives 5.4% (n = 310,000) | AID 2551; also: potency is read from the fitted curve at half-maximal effect; nearly all actives have a fitted effect of over 60% in size
Target sequence (P51450 whole entry, looked up, the tested form may be a part): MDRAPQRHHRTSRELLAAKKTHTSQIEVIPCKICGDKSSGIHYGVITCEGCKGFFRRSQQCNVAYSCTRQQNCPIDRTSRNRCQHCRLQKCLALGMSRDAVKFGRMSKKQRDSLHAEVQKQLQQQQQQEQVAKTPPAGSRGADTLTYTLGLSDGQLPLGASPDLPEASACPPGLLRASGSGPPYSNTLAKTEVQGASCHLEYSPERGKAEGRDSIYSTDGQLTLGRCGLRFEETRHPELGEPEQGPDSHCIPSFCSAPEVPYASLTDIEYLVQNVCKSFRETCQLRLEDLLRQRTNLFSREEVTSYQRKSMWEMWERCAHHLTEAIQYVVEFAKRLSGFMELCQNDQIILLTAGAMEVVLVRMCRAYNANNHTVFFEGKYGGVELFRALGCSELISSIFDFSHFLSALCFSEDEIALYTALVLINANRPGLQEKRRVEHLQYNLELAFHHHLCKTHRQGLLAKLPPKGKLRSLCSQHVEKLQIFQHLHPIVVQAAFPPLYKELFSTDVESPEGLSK
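Luciferase reporter read in Schneider cells carrying Gal4-RORγ (mouse) and UAS-Photinus luciferase; cells given compound 1 h before 700 uM copper sulfate induction, then incubated 20 h at ambient temperature.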
The depositor's hits bear a star; u = inconclusive; x = no result given; [ ] = dose if it differs, or a comment. Most compounds without a hit are left out; they make up all but 18% or so of the library. Unless noted, calls follow the shape of the dose curve; as a rule, active = well fitted curve in the direction sought with a large enough effect; inconclusive = small, poorly fitted or top-dose-only effect, or another doubt; inactive = no such curve, though single readings can be large; an effect the other way counts as inactive or inconclusive. Unless noted, % is scaled to controls: 0 for no effect and ±100 for the full control effect.

SMILES	TDP1 cell CPT	VP16 counter	TDP1 cell noCPT	LDHA inh	IL-1B inflam inh	RORg inh
Cc1cccc(N/C(N)=N/c2nc(CSc3ccc(Cl)cc3)cc(=O)[nH]2)c1	8.2µM*	5%	9.2µM*	-7	13	-5%
Cc1cc(-c2nnc(SCC(=O)c3ccc4c(c3)OCCO4)o2)no1	7%	-8%	8%	-12	18	2%
COC(=O)c1cc(C(=O)Nc2nc3ccccc3[nH]2)cc([N+](=O)[O-])c1	-24%	-24%	23µM*	5	19	1.4µM*
COc1ccc2[nH]c(C)c(CCNC(=O)c3cc4ccccc4oc3=O)c2c1	x	x	x	0	x	x
CC(Oc1cccc(Cl)c1)C(=O)NCCc1cccs1 (stereo not drawn)	x	x	x	8	x	x
O=C(NC(=S)NC1CCCc2ccccc21)c1ccco1 (stereo not drawn)	16µM*	u	u	1	-9	7.1µM*
Cc1ccc(Nc2nc(NC3CCCCCC3)nc3c2cnn3-c2ccccc2)cc1	x	x	x	-4	x	x
COC(=O)c1sccc1NC(=S)Nc1cc(OC)ccc1OC	20%	u	4%	3	21	11µM*
CC1CCN(S(=O)(=O)N(C)Cc2ccc3c(c2)OCO3)CC1	x	x	x	-1	x	x
COCc1cc(=O)oc2cc(NC(=O)c3ccc(C(C)(C)C)cc3)ccc12	9.2µM*	2%	15µM*	0	-12	6%
Cc1ccc(N/C(N)=N/c2nc(CSc3nnc(C)s3)cc(=O)[nH]2)c(C)c1	0.65µM*	u	0.82µM*	-1	68	23%
CC1CCN(c2nc3c(s2)c(=O)n(C(C)C)c(=O)n3CC(=O)Nc2cccc(Cl)c2)CC1	x	x	x	0	x	x
CCN(CC)CCCNC(=O)c1cn(CC)c2ccc(S(=O)(=O)N(C)C3CCCCC3)cc2c1=O	-1%	-5%	6%	-5	u	3%
COc1ccc(C2CC(=O)C=C(Nc3ccc(Cl)cc3)C2)cc1 (stereo not drawn)	x	x	x	2	x	x
CC(=O)N1c2ccc(S(=O)(=O)NCC3CCC(C(=O)Nc4cccc(C)c4)CC3)cc2CC1C (stereo not drawn)	16µM*	x	15µM*	-3	x	x
O=C(Nc1ccc(C(=O)N2CCN(c3ccc(F)cc3)CC2)cc1)c1nsc2ccccc12	u	x	u	-2	x	x
N#Cc1ccc(C(=O)Oc2ccc(Br)cc2)cc1	x	x	x	5	x	x
CCCCCCn1cc(C(=O)O)c(=O)c2ccccc21	-2%	11%	-17%	9	-30	1%
O=C(O)CNS(=O)(=O)c1ccc(OC(F)(F)F)cc1	x	x	x	0	x	x
O=C(Nc1ccc(C(=O)OC2CCCCC2)cc1)c1ccncc1	u	-24%	u	0	-6	u
COc1ccc(Cc2noc(-c3ccc(C)cc3)n2)cc1	-15%	x	-14%	-16	20	-21%[0.365 µM]
COc1cc(OC)cc(C(=O)N2CCCc3ccccc32)c1	16µM*	-8%	u	0	-24	-2%
Cc1ccc(/C=C/C(=O)N(Cc2ccco2)Cc2ccco2)s1	x	x	x	2	x	x
COc1ccc(-n2cc(-c3ccc(OC)c(OC)c3)[nH]c2=S)cc1	-4%	10µM*	u	-1	-1	2µM*
C[C@@H](c1ccccc1)N1C[C@@H](COCc2ccccc2)Oc2cc(N3CC[C@H](O)C3)ccc2S1(=O)=O	u	x	18µM*	2	17	x
SMILES	TDP1 cell CPT	VP16 counter	TDP1 cell noCPT	LDHA inh	IL-1B inflam inh	RORg inh
CCCCCCN1C[C@@H](O)[C@H](n2cc(-c3ccc(F)cc3)nn2)C[C@@H]1c1ccc(C)cc1	u	x	21µM*	1	3	x
COc1cccc(NC(=O)CN(C)C(=O)c2ccc(COc3ccccc3)cc2)c1	u	x	16µM*	0	9	x
COC(CNC(=O)C1CCCN1C(=O)OCc1ccccc1)OC (stereo not drawn)	-15%	-6%	-8%	-15	-13	-9%
Cc1ccc(S(=O)(=O)c2c(C(=O)c3ccccc3)cnc3cc4c(cc23)OCCO4)cc1	u	-5%	21µM*	-2	-61*	u
COc1cc2c(cc1NC(=O)/C=C/c1cc(OC)c(OC)c(OC)c1)oc1ccccc12	21µM*	-15%	15µM*	1	0	23%
Cc1ccccc1NC(=O)CCS(=O)(=O)c1ccc2c(c1)NC(=O)CS2	x	x	x	-5	x	x
Cc1cccc(-c2noc(CN(C(=O)c3ccc4c(c3)OCO4)C(C)C)n2)c1	18µM*	-16%	u	-4	-13	-2%
Cc1ccccc1CSc1nnc(-c2c[nH]c3ccccc23)o1	x	x	x	-2	x	x
CCOC(=O)c1ccc(N2CCN(CC)CC2)c(NC(=O)CSc2ccc(Cl)cc2)c1	x	x	x	10	x	x
O=C1C2C(c3ccccc3)CC=CC2[C@H](c2ccc3ccccc3c2)N1Cc1ccccc1 (stereo partly drawn)	21µM*	0%	23µM*	-6	-20	26%
COc1ccc2[nH]cc(/C=N/NS(=O)(=O)c3ccc(C)cc3)c2c1	15µM*	u	13µM*	-7	16	u
CC(=O)Nc1cc(C(=O)Nc2ccc3c(c2)N(C)C(=O)c2ccccc2S3)ccc1C	1.6µM*	x	0.92µM*	-1	x	x
Cc1cc(N2CCC(C(=O)Nc3ccc(F)cc3)CC2)nc(-c2ccccc2)n1	-22%	-5%	18µM*	-5	-53*	u
CCOC(=O)c1nnn(CC(=O)N2N=C(c3cc(C)ccc3C)CC2c2ccc(OC)cc2)c1C(=O)OCC (stereo not drawn)	29µM*	-13%	15µM*	-3	-8	-15%
Cc1cc(C)nc(Nc2nc(C(N)Cc3ccc(C(F)(F)F)cc3)cs2)n1 (stereo not drawn)	6.5µM*	x	6.5µM*	1	-81*	x
Cc1ccccc1/C=C(/C#N)C(=O)c1c(C)[nH]c2ccccc12	x	x	x	10	x	x
O=C(Nc1ccc(F)cc1F)c1cc2ccccc2oc1=O	-22%	2%	u	-9	1	0%
Cc1ccc(C)c(N2CCN(CCCNC(=O)Cn3ncc4c5ccccc5n(C)c4c3=O)CC2)c1	15µM*	x	10µM*	-8	x	x
CC(/C=C1\SC(=S)N(CC(=O)O)C1=O)=C\c1ccccc1	-13%	-4%	10%	-3	-10	7%[10 µM]
COC(=O)c1ccc2oc(=O)c(S(=O)(=O)c3ccc(F)cc3)cc2c1	x	x	x	8	x	x
O=c1[nH]c(=O)n(Cc2ccccc2)c2c1CN(Cc1ccco1)CN2	x	x	x	3	x	x
CCc1cccc(C)c1NC(=O)COCc1cc(-c2ccc3c(c2)OCO3)on1	23µM*	x	u	-10	x	x
COc1ccc(-c2cc(C(=O)N3CCCCC3C)no2)cc1OC (stereo not drawn)	-3%	x	-17%	-5	x	x
Cc1ccccc1NC(=S)N(C)Cc1cccs1	-6%	2%	-13%	1	16	u
